# Source: PubChem BioAssay (NCI)
# About 83,000 compounds went through this panel and 20% of them were active in at least one assay; those are over-represented in the sample as a whole.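 The test compound was applied at a single concentration to cells in 96-well plates for 48 hours, and percent growth was recorded.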 The source made the active and inactive calls. Rule for the calls: active = growth percent below 10; inactive = the rest.
# Test system: COLO 205 colon
# Assay: NCI-60 one-dose screen, 48 h (100 = growth as untreated, 0 = no growth, -100 = all killed)
# Settings: 10 µM unless noted
row,SMILES,growth
1,CCOc1ccccc1/C=N\Nc1ccc(S(=O)(=O)c2ccc(N/N=C/c3ccccc3OCC)cc2)cc1,114% (inactive)
2,Nc1ccc(Cl)c([N+](=O)[O-])c1,107% (inactive)
3,Oc1ccc(N=Nc2nccs2)c(O)c1,24.8% (inactive)
4,O=C(N[C@@H]1CCCc2ccccc21)[C@H](CCC(=O)N1CCN(C2CCCCC2)CC1)N1C(=O)[C@@H](N2C(=O)OC[C@@H]2c2ccccc2)[C@H]1/C=C/c1ccccc1,34.4% (inactive)
5,Cc1ccc(NC(=S)/N=c2/n(-c3ccccc3)nc3n2CCN3C2=NCCN2)cc1,106% (inactive)
6,CCCCC1COc2cccc3c2N1C=C/C3=C\C(=O)n1ccc2ccccc21 (stereo not drawn),91% (inactive)
7,COc1cc(C)cc2oc3oc(=O)c(-c4nc5ccccc5s4)cc3c(=O)c12,110% (inactive)
8,O=C(Nc1ccccc1)Nc1ccc(C(=O)/C=C/c2ccc(N3CCCC3)cc2)cc1,66.6% (inactive)
9,COc1cc(C)cc2oc3oc(=N)c(C(=O)c4ccccc4)cc3c(=O)c12,124% (inactive)
10,CC[C@]12C=CCN3CC[C@@]4(c5ccc(OC)cc5N(C)[C@H]4[C@@](O)(C(=O)OC)[C@@H]1OC(=O)CCC(=O)N[C@H](Cc1c[nH]c4ccccc14)C(=O)OC)[C@@H]32,0.36% [100 µM] (active)
11,CC(=O)OC[C@]12CC[C@@H]([C@@H](C)C(N)=O)[C@@H]1[C@H]1CC[C@@H]3[C@@]4(C)CC[C@H](OC(C)=O)C(C)(C)[C@@H]4CC[C@@]3(C)[C@]1(C)CC2,-53% [100 µM] (active)
12,O=c1c2c3c(sc2n2cnnc2n1Cc1ccccc1)CCCC3,83.3% (inactive)
13,COc1cc2c(c(OC)c1)C1c3cc(OC)ccc3NC(=O)N1CC2 (stereo not drawn),80.5% (inactive)
14,O=c1cc(-c2ccccc2)oc2cc(OCc3cn(Cc4ccc(F)cc4)nn3)cc(O)c12,103% [100 µM] (inactive)
15,CCN(CC)c1ccc2cc(NC(=O)OCCNC(=O)CCNC(=O)[C@H](CC(C)C)NC(=O)C(C)(C)NC(=O)C(C)(C)NC(=O)[C@H](CC(C)C)NC(=O)CCNC(=O)C(C)(C)NC(=O)[C@H](CC(C)C)NC(=O)CCNC(=O)[C@@](C)(CC)NC(=O)[C@H](C)NC(=O)CCNC(=O)C(C)(C)NC(=O)[C@H](C)NC(=O)[C@@H]3CCCN3C(=O)[C@@](C)(CC)NC(=O)[C@H](Cc3ccccc3)NC(=O)C3CCCN3C(=O)C(C)(C)NC(=O)C3CCCN3C(=O)C(C)(C)NC(C)=O)c(=O)oc2c1 (stereo partly drawn),-81.1% (active)
16,CCCCCCCCCCCCCC[n+]1cccc(C(N)=O)c1,-66.8% (active)
17,CCOC(CNC(=O)c1cccc([N+](=O)[O-])c1)OCC,108% (inactive)

row,SMILES,growth
1,COc1ccc(/C=C/C=C\C(=O)c2ccc(-n3ccnc3)cc2)cc1,101% (inactive)
2,CCNc1cc2c(cc1Br)-c1ccccc1C2=O,111% (inactive)
3,C[n+]1c(-c2ccccc2)c2cc(N)ccc2c2ccccc21,16.7% (inactive)
4,C/C=C/C1OC23CCCCC2C(C#N)(C(=N)O3)C1(C#N)C#N (stereo not drawn),91.6% (inactive)
5,Fc1cc2[nH]ncc2c2c3c(c(-c4cn[nH]c4)nc12)CCCC3,-43.8% (active)
6,CCOC(=O)c1nn(C2CCCCO2)c2ccc(NC(=O)CN3CCCC3)cc12 (stereo not drawn),126% (inactive)
7,Nc1nnc(CSc2nnc3n(Cc4ccccc4)c(=O)c4c5c(sc4n23)CCCC5)s1,77.4% (inactive)
8,O=S(=O)(NCc1ccccc1)c1ncnc2nc[nH]c12,109% (inactive)
9,c1cc2ccc1CNCCN1CCNCc3ccc(cc3)Oc3ccc(cc3)CNCCN(CCNCc3ccc(cc3)O2)CCNCc2ccc(cc2)Oc2ccc(cc2)CNCC1,-86.8% (active)
10,CS(=O)(=O)c1cccnn1,131% (inactive)
11,N=C(N)c1ccc(-c2ccc(-c3ccc(-c4cccs4)s3)s2)cc1F,101% (inactive)
12,CCCSc1nc(N)nc2nc[nH]c12,113% (inactive)
13,C[C@H]1[C@H](C)CC[C@]2(C(=O)O)CC[C@]3(C)C(=CC[C@@H]4[C@@]5(C)C/C(=C/c6cccnc6)[C@H](O)C(C)(C)[C@@H]5CC[C@]43C)[C@H]12,-80.4% [100 µM] (active)
14,O=C1CC(c2ccccc2)Cc2nc3ccc(Br)cc3cc21 (stereo not drawn),-36.3% (active)
15,C1=C[C@H]2O[C@@H]1c1ccc3[nH]ccc3c12,110% (inactive)
16,CCN(CC)c1ccc(/C=C/c2ccc3cc(C)ccc3[n+]2CC)cc1,-21.7% (active)
